Assay [1] is described as follows: qHTS assay to identify small molecule antagonists of the estrogen related receptor (ERR) signaling pathway from Tox21 library - cell viability counter screen (AID 1224834). Note: nearly all actives have a fitted effect of over 30% in size. In short, it runs like this:
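Cytotoxicity of test substances is gauged in the same ERR cells used for the antagonist screen, after 17.5 h of compound treatment at 37 C, by CellTiter-Fluor fluorescence measured after 30 min.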

Assay [2] concerns the target Luciferin 4-monooxygenase (Photinus pyralis) (UniProt P08659). In words: qHTS assay to identify small molecule inhibitors of firefly luciferase (AID 1224835). For activity change, negative = inhibition: series mostly up to about 120 µM. Note: nearly all actives have a fitted effect of over 25% in size. Note: potency is the fitted concentration of half-maximal effect. In short, it runs like this: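 Inhibition of purified Photinus luciferase is measured by luminescence. Substrate levels (D-luciferin, ATP) sit at their KM values. Each compound is tested in a concentration series.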

Assay [3] is described as follows: qHTS assay to identify small molecule agonists of the constitutive androstane receptor (CAR) signaling pathway - cell viability counter screen (AID 1224836). Note: series mostly up to about 92 µM; nearly all actives have a fitted effect of over 45% in size. In short, it runs like this: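 Using CellTiter-Fluor, viability of HepG2 cells harbouring hCAR and CYP2B6-2.2kb was measured following 23 h incubation with a 15-concentration compound series plus PK11195 (0.75 uM final).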

Assay [4] can be described thus: qHTS assay to identify small molecule antagonists of the constitutive androstane receptor (CAR) signaling pathway - cell viability counter screen (AID 1224837). Note: series mostly up to about 92 µM; nearly all actives have a fitted effect of over 45% in size. In short, it runs like this: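 Multiplexed cytotoxicity read-out for the CAR antagonist screen: double-stable HepG2-CYP2B6-hCAR cells co-treated with 50 nM CITCO (final) and compound over 15 concentrations, incubated 23 hr, then assessed by CellTiter-Fluor fluorescence.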
In general terms: qHTS replaces the single test concentration by a dilution series.

For assay [5], the target named is Nuclear receptor subfamily 1 group I member 3 (Homo sapiens) (UniProt Q14994). In words: qHTS assay to identify small molecule antagonists of the constitutive androstane receptor (CAR) signaling pathway (AID 1224838). Note: nearly all actives have a fitted effect of over 40% in size. In short, it runs like this:
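Compounds were titrated across 15 concentrations onto HepG2 cells double-stably expressing hCAR and a CYP2B6-2.2kb reporter, together with 50 nM CITCO (final). After 24 h at 37 C, luciferase activity was measured by luminescence.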

The target is the same in assay [6]. The assay can be described thus: qHTS assay to identify small molecule agonists of the constitutive androstane receptor (CAR) signaling pathway (AID 1224839).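 Note: HepG2 cells stably carrying human CAR and a CYP2B6 luciferase reporter; series mostly up to about 92 µM; nearly all actives have a fitted effect of over 15% in size.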 In short, it runs like this:
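Double-stable HepG2 cells (hCAR, CYP2B6-2.2kb) seeded 4 h before compound addition. Exposure 24 h with 0.75 uM PK11195 final. Luciferase detected by ONE-Glo.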

Assay [7] in a line: qHTS assay to identify small molecule antagonists of the estrogen related receptor signaling pathway with the pleiotropic PPARgamma coactivator (PGC) from Tox21 10K library - cell viability counter screen (AID 1224840; active = well fitted cell-killing curve with a large enough effect in the repeat runs, not every such curve was filed as active; note: nearly all actives have a fitted effect of over 40% in size). In short, it runs like this:
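Step one, plate 2,000 PGC/ERR cells per well; step two, incubate 6 h at 37 C/5% CO2; step three, pin-transfer compounds; step four, incubate 17.5 h; step five, add CellTiter-Fluor and read fluorescence after 30 min.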

The nature of assay [8]: qHTS assay to identify small molecule antagonists of the estrogen related receptor signaling pathway with the pleiotropic PPARgamma coactivator (PGC) from Tox21 10K library (AID 1224841; call rule not given here; note: series mostly up to about 92 µM; actives are mostly falling curves and most rising ones were filed inactive; nearly all actives have a fitted effect of over 50% in size). In short, it runs like this: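 Antagonism in this quantitative HTS is taken from loss of luciferase signal in PGC/ERR cells. Cells (2,000/well) are treated with compounds in DMSO after a 6 h settling period and read by One-Glo luminescence after 18 h.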

A short description of assay [9]: qHTS assay to identify small molecule agonists of the estrogen related receptor signaling pathway with the pleiotropic PPARgamma coactivator (PGC) from Tox21 10K library (AID 1224842). Note: nearly all actives have a fitted effect of over 15% in size. In short, it runs like this:
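Luminescence from One-Glo (30 min, room temperature) measured after PGC/ERR cells had 18 h at 37 C with pinned compound (23 nL in DMSO). Cells had been seeded at 2,000 per well and pre-incubated 6 h.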

Inconclusive results are not listed. Values without a mark were called inactive. The source made the active and inactive calls. Unless noted, calls come from the whole dose curve; as a rule, active = well fitted curve in the direction sought with a large enough effect in the repeat runs; inconclusive = weak or mixed curves; inactive = no such curve, though single readings can be large; an effect the other way counts as inactive or inconclusive.
% is set by controls: 0 for no effect and ±100 for the full control effect.

Luciferin 4-monooxygenase (Photinus pyralis), sequence (P08659 whole entry, looked up): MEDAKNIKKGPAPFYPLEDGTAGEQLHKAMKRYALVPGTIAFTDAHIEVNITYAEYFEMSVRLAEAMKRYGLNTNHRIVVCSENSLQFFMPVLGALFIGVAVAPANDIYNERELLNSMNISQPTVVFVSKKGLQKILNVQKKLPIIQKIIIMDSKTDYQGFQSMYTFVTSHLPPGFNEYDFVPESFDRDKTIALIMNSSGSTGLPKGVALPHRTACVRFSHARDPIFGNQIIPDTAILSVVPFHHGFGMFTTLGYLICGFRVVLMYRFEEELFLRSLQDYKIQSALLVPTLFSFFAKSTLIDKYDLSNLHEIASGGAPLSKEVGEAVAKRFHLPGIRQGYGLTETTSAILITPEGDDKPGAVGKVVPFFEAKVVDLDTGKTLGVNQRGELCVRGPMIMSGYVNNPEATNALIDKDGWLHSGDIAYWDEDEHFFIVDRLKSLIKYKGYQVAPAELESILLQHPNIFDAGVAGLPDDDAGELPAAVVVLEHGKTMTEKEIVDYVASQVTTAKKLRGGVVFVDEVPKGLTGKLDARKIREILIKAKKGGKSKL
Nuclear receptor subfamily 1 group I member 3 (Homo sapiens), sequence (Q14994 whole entry, looked up): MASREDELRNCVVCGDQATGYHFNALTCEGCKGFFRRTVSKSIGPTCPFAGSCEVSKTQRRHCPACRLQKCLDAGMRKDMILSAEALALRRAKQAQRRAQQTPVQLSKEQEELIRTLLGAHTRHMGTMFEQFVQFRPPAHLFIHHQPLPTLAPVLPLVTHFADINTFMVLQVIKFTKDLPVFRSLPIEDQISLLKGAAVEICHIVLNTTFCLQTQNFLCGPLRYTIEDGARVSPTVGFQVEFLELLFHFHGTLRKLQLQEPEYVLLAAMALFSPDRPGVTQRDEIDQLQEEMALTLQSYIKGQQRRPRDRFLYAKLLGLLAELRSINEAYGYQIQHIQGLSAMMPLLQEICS

Turning to `COc1ccccc1OC`, the Potency entry in [1], in assay [2], in assay [3], in [4], in assay [5] and in assay [6] was “inactive” in each case. The Potency entry in [7], in [8] and in assay [9] was “inactive” each time.
Turning to `COC(=O)c1ccccc1CS(=O)(=O)NC(=O)Nc1nc(OC)cc(OC)n1`, the Potency entry in assay [1], in assay [2], in [3], in assay [4], in assay [5] and in [6] was “inactive” each time. Also, the Potency entry in assay [7], in assay [8] and in assay [9] was “inactive” in each case.
Regarding `C#CC(C)(C)O`, the Potency result in assay [1], in [2], in [3], in [4], in assay [5] and in assay [6] was “inactive” throughout. Moreover, the Potency entry in [7], in [8] and in [9] was “inactive” each time.
For the compound `C[C@@H](N)[C@@H](O)c1ccccc1`, the Potency entry in assay [1], in assay [2], in assay [3], in assay [4], in assay [5] and in assay [7] was “inactive” in each case.
In the case of `CNC(=O)O/N=C(/CSC)C(C)(C)C`, the Potency result in assay [1], in [2], in assay [3], in assay [4], in [5] and in [7] was “inactive” in each case.
Consider `C[C@H](N)C(=O)c1ccccc1`, for which the Potency entry in assay [1], in [2], in assay [3], in assay [4], in [5] and in assay [7] was “inactive” each time.
Regarding `CC(C)c1ccc(O)cc1`, the Potency result in assay [1], in assay [2], in assay [3], in assay [4], in assay [5] and in assay [6] was “inactive” in each case. The Potency result in assay [7], in assay [8] and in [9] was “inactive” each time.
On to `C[C@]12C=CC(=O)C=C1CC[C@@H]1[C@@H]2CC[C@@]2(C)[C@H]1CC[C@]2(C)O`, for which the Potency result in assay [1], in assay [2], in assay [3], in [4], in assay [5] and in assay [6] was “inactive” in each case. Moreover, the Potency result in [7], in [8] and in assay [9] was “inactive” each time.
As to `ClCC1CO1` (stereo not given), the Potency entry in assay [1], in [2], in [3], in assay [4], in assay [5] and in assay [6] was “inactive” throughout. The Potency result in assay [7], in assay [8] and in assay [9] was “inactive” each time.
As to `CCCC[N+](=O)[O-]`, the Potency result in assay [1], in [2], in assay [3], in assay [4], in assay [5] and in [6] was “inactive” in each case. Moreover, the Potency result in [7], in [8] and in [9] was “inactive” in each case.
As to `CC(C)C(C)(N)C#N` (stereo not given), the Potency entry in assay [1], in assay [2], in assay [3], in assay [4], in [5] and in [7] was “inactive” each time.
With `Brc1c(Br)c(Br)c(Br)c(Br)c1Br`, the results for the viability change, negative = cytotoxic in assay [1], in assay [3] and in assay [7] were 3.18% [at 8.39 µM], 3.28% [at 8.39 µM] and -4.4% [at 8.39 µM], respectively. The activity change, negative = inhibition in assay [2] is -3.44% [at 10.5 µM]. Also, in assay [4], the activity change, negative = cytotoxicity is -3.15% [at 8.39 µM]. Besides, the activity, negative = inhibition in assay [5] is -5.81% [at 8.39 µM].
As to `CCOC(=O)Nc1cccc(OC(=O)Nc2ccccc2)c1`, the Potency entry in assay [1], in assay [3], in [4], in [5] and in assay [7] was “inactive” in each case. In addition, in assay [2], the Potency was 31.7 µM (active).
On to `CCC(C)C(C)(COC(N)=O)COC(N)=O` (stereo not given), for which the Potency result in assay [1], in assay [2], in assay [3], in [4], in assay [5] and in assay [6] was “inactive” each time. The Potency result in assay [7], in assay [8] and in [9] was “inactive” in each case.
On to `O=C(Cl)OCc1ccccc1`, for which the Potency entry in assay [1], in assay [2], in [3], in assay [4], in [5] and in assay [7] was “inactive” in each case. Moreover, the Potency result in [8] and in assay [9] was “inactive” in each case.
In the case of `CC(C)(C)C(=O)C(Cl)Cl`, the Potency result in assay [1], in assay [2], in assay [3], in assay [4], in assay [5] and in assay [7] was “inactive” throughout.
For the compound `CCC1(c2ccccc2)C(=O)N(COC)C(=O)N(COC)C1=O`, the Potency entry in assay [1], in [2], in assay [3], in assay [4], in [5] and in assay [7] was “inactive” throughout. The Potency entry in assay [8] and in [9] was “inactive” in each case.
Turning to `CCC(C(N)=O)N1CCCC1=O` (stereo not given), the Potency result in assay [1], in assay [2], in assay [3], in assay [4], in [5] and in assay [7] was “inactive” in each case.
Regarding `CCCOC(=O)Cc1ccc(OCC(=O)N(CC)CC)c(OC)c1`, the Potency result in assay [1], in assay [2], in [3], in assay [4] and in [7] was “inactive” each time.
Turning to `CCCOC(=O)c1cncn1C(C)c1ccccc1` (stereo not given), the Potency result in [1], in assay [2], in assay [3], in assay [4], in assay [5] and in [7] was “inactive” throughout. For the same compound, the Potency entry in assay [8] and in [9] was “inactive” in each case.
On to `C/C(=N\NC(=O)Nc1cc(F)cc(F)c1)c1ncccc1C(=O)O`, for which the Potency result in assay [1], in [2], in [3], in assay [4], in assay [5] and in [7] was “inactive” in each case.
For `CC(Cl)(Cl)Cl`, the Potency entry in [1], in assay [2], in assay [3], in assay [4], in assay [5] and in assay [7] was “inactive” each time. Besides, the Potency entry in assay [8] and in assay [9] was “inactive” in each case.
Turning to `N[C@@H](Cc1ccc(Oc2cc(I)c(O)c(I)c2)c(I)c1)C(=O)O`, the Potency result in assay [1], in assay [2], in assay [3], in [4], in assay [5] and in assay [7] was “inactive” throughout.
With `COc1cccc(C=O)c1`, the Potency entry in assay [1], in assay [2], in assay [3], in [4], in assay [5] and in [7] was “inactive” each time. Besides, the Potency result in [8] and in assay [9] was “inactive” throughout.
As to `[O-][Br+2]([O-])O`, the Potency entry in assay [1], in [2], in assay [3], in [4], in assay [5] and in [7] was “inactive” throughout.
For the compound `CCOc1cc(OP(=S)(OC)OC)nc(CC)n1`, the Potency entry in assay [1], in assay [2], in assay [3], in assay [4] and in assay [7] was “inactive” throughout.
Consider `ClCCCCl`, for which the Potency result in assay [1], in assay [2], in assay [3], in assay [4], in [5] and in [7] was “inactive” each time.
With `C/C=C/CC#N`, the Potency result in [1], in [2], in assay [3], in [4], in assay [5] and in assay [7] was “inactive” in each case.
With `COc1cc(CC(C)N)cc(OC)c1OC` (stereo not given), the Potency result in assay [1], in assay [2], in assay [3], in assay [4], in [5] and in assay [7] was “inactive” each time. The Potency entry in assay [8] and in assay [9] was “inactive” in each case.
On to `O=c1[nH]c2ccccc2o1`, for which the Potency entry in assay [1], in [2], in [3], in [4], in [5] and in [7] was “inactive” throughout. In addition, in [9], the Potency entry is “inactive”.

The values above are taken from PubChem BioAssay (Tox21).
